# Measurements as given in PubChem BioAssay (NCI).
# The panel holds about 83,000 compounds, 20% with a hit somewhere; the sample as a whole holds those more often.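 Cells were grown in 96-well plates and exposed to the test compound at a single concentration for 48 hours; results are reported as percent growth, with values below 10 considered active.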 A number with no mark means an inactive call. Activity calls are given as the source filed them.
# Test system: HL-60(TB) leukemia
# Assay: NCI-60 one-dose screen, 48 h (100 = growth as untreated, 0 = no growth, -100 = all killed)
# Settings: 10 µM unless noted
row,SMILES,growth
1,Nc1cccc2c(=S)c3ccccc3[nH]c12,107%
2,C#C[C@@]1(O)[C@@H](CO)O[C@@H](n2cc(Br)c3c(N)ncnc32)[C@@H]1O,-62.5% (active)
3,C=C1C(=O)O[C@H]2[C@H]1CC/C(COC(=O)c1ccc(C#N)cc1)=C\CC[C@@]1(C)O[C@@H]21,-33.6% (active)
4,Cc1ccc(-c2c3c(N)c4c(nc3nc3c2c(C)nn3-c2ccccc2)CCCC4)cc1,98.5%
